# Source: the supplement of paper PMC7156485
# ± gives the standard deviation of the averaged measurements.
# Experiments:
# Details in all cases: concentration: 10 µM; 24 h
# [1] = system: HCC1569; test: cell number relative to DMSO (% of DMSO); higher = more cells (less growth inhibition / toxicity)
# How it was run: (§1)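 Six fields per well were imaged at ×10 after the cells were fixed in 3.7% formaldehyde and stained with a rabbit anti-H1.0 antibody, an AlexaFluor 647 secondary and DAPI. The HCC1569 and TDF cells had been plated at 800 per well in 384-well plates (RPMI, 10% FBS) and treated in triplicate with compounds at 10 µM for 24 h at 37 °C. The values are the median of replicates of H1.0 nuclear intensity or cell number, as percent of the plate control. Smoothing for positional effects was applied to HCC1569 data.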
# [2] = system: TDF; test: as above
# How it was run: as §1
# [3] = system: TDF; test: H1.0 immunofluorescence intensity relative to DMSO (% of DMSO); higher = stronger H1.0 induction, active = 120 or more
# How it was run: as §1
# [4] = system: HCC1569; test: H1.0 immunofluorescence intensity relative to DMSO (% of DMSO); higher = stronger H1.0 induction, active = 140 or more
# How it was run: as §1
# 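Throughout, for H1.0 immunofluorescence intensity relative to DMSO: TDF is a line of transformed human dermal fibroblasts of mesenchymal origin.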
# 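Throughout, for cell number relative to DMSO: TDF denotes transformed human dermal fibroblasts of mesenchymal origin.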
Compound,cell number [1],cell number [2],H1.0 immunofluorescence intensity [3],H1.0 immunofluorescence intensity [4]
N[C@@H](Cc1c[nH]c2ccccc12)C(=O)O [L-Tryptophan],101,103,96.6 (inactive),108 (inactive)
CCCCCCCCCCCCCCCCCCCC(=O)O [Eicosanoic acid],99.8,102,102 (inactive),101 (inactive)
NS(=O)(=O)c1cc2c(cc1Cl)NCNS2(=O)=O [Hydrochlorothiazide],105,107,90.9 (inactive),89.9 (inactive)
CCc1c(CC(N)=O)c2cc(OCCCP(=O)(O)O)ccc2n1Cc1ccccc1,101,104,96 (inactive),101 (inactive)
"CCCCc1c(-c2ccc(OC)cc2)[nH]c2nccnc12 [Aloisine, RP106]",94.7,97.5,93.2 (inactive),110 (inactive)
OC(CS)C(O)CS (stereo not drawn),103,104,93.7 (inactive),102 (inactive)
CC(N)(Cc1ccc(O)c(O)c1)C(=O)O [L-alpha-Methyl DOPA],96.4,98.5,91.3 (inactive),86.8 (inactive)
CCOC(=O)C=Cc1ccc(O)c(OC)c1 [Ferulic acid ethylester],98.3,95.4,90.2 (inactive),93.6 (inactive)
CC#CC1(O)CCC2C3CCC4=CC(=O)CCC4=C3C(c3ccc(N(C)C)cc3)CC21C (stereo not drawn) [Mifepristone],101 ± 8.2,111 ± 13,96.8 (inactive),102 (inactive)
"CC(C)(C)C1(O)CCN2CC3c4ccccc4CCc4cccc(c43)C2C1.Cl (single isomer, unassigned; (+)) [(+)-Butaclamol hydrochloride]",54,49.9,126 (active),251 (active)
CC12C=Cc3occc3C1CCC13CC(=O)C(CCC12)C3 (stereo not drawn) [16-Oxokahweol],97.7,98.5,91.4 (inactive),99.3 (inactive)
CCCCCCCCCCOCCC(=O)O [4-Oxatetradecanoic acid],102,110,95.6 (inactive),103 (inactive)
N[C@H](CO)C(=O)O [D-Serine],104,112,87.2 (inactive),102 (inactive)
COc1ccc(CC(N)C(=O)NC2C(CO)OC(n3cnc4c(N(C)C)ncnc43)C2O)cc1 (stereo not drawn) [Puromycin],24.1 ± 7.4,99.2 ± 15,94 (inactive),90.9 (inactive)
COc1ccc(C(=O)Nc2sc3c(c2C(N)=O)CCCC3)cc1OC,98.8,109,94.4 (inactive),121 (inactive)
Cc1cc2nc(NCCCO)n(CC(=O)c3cc(C(C)(C)C)c(O)c(C(C)(C)C)c3)c2cc1C,67.9,78.5,97.1 (inactive),173 (active)
Nc1nc(Nc2ccccc2)nc2c1ncn2C1OC(CO)C(O)C1O (stereo not drawn) [2-Phenylaminoadenosine],101,100,90 (inactive),102 (inactive)
NCCC(O)(P(=O)([O-])O)P(=O)([O-])O.O.O.O.O.O.[Na+].[Na+] [Pamidronate.2Na.5H2O],101,96.8,95 (inactive),107 (inactive)
COc1ccc(/C=C\c2cc(OC)c(OC)c(OC)c2)cc1OP(=O)([O-])[O-].[Na+].[Na+],57.8,10.1,197 (active),140 (inactive)
COC(=O)C(Cc1ccc(OCCn2c(=O)sc3cc(C(=O)c4ccccc4)ccc32)cc1)C(=O)OC,102,91.8,93.3 (inactive),105 (inactive)
CCN(CC)C(C)C(=O)N1c2ccccc2Sc2ccccc21.Cl (stereo not drawn) [10-(alpha-Diethylaminopropionyl)-phenothiazine hydrochloride],93.7,99,98.5 (inactive),85.9 (inactive)
CN1C(CC(=O)c2ccccc2)CCCC1CC(O)c1ccccc1.Cl (stereo not drawn),102,90.9,102 (inactive),99.2 (inactive)
Cc1ccc(-c2ncc(Cl)cc2-c2ccc(S(C)(=O)=O)cc2)cn1 [Etoricoxib],106,97.1,101 (inactive),92.2 (inactive)
COc1ccnc(CS(=O)c2nc3cc(OC(F)F)ccc3[n-]2)c1OC.O.[Na+] (stereo not drawn),104,92.8,95.7 (inactive),100 (inactive)
COc1ccc(C(C)=O)c(O)c1 [Paeonol],99,102,92.9 (inactive),101 (inactive)
CC(=O)O.CN=C(N)NCCCC(N)C(=O)O [NG-Monomethyl-L-arginine acetate],100,102,95.6 (inactive),101 (inactive)

Compound,cell number [1],cell number [2],H1.0 immunofluorescence intensity [3],H1.0 immunofluorescence intensity [4]
CN(C)CCCN1c2ccccc2CCc2ccccc21.Cl [Imipramine.HCl],100,97.4,95.2 (inactive),100 (inactive)
O=C(C=Cc1ccc(O)c(O)c1)OC1CC(O)(C(=O)O)CC(O)C1O (stereo not drawn) [Chlorogenic acid],100,98.2,103 (inactive),100 (inactive)
CC(C)(C)NCC(O)c1ccc(O)c(CO)c1.CC(C)(C)NCC(O)c1ccc(O)c(CO)c1.O=S(=O)(O)O (stereo not drawn) [Albuterol hemisulfate],99.8,103,92.5 (inactive),107 (inactive)
C=CCc1ccccc1OCC(O)CNC(C)C.Cl (stereo not drawn) [Alprenolol hydrochloride],96.8,91,103 (inactive),104 (inactive)
COc1c(N2CCNC(C)C2)c(F)cc2c(=O)c(C(=O)O)cn(C3CC3)c12 (stereo not drawn) [Gatifloxacin],101,107,94.2 (inactive),107 (inactive)
CCCCc1ncc(C=C(Cc2cccs2)C(=O)O)n1Cc1ccc(C(=O)O)cc1.CS(=O)(=O)O [Eprosartan mesylate],97.1,91.7,96.4 (inactive),97.4 (inactive)
CCCCCCCCCCCCCCCC(O)C(N)CO (stereo not drawn) [Dihydrosphingosine],102,94.5,98.8 (inactive),106 (inactive)
CNS(=O)(=O)Cc1ccc2[nH]cc(CCN(C)C)c2c1.O=C(O)CCC(=O)O [Sumatriptan Succinate],98,106,90.9 (inactive),114 (inactive)
"N#CCCc1ccc2c(c1)-c1[nH]c3ccc([N+](=O)[O-])cc3c1CC(=O)N2 [Alsterpaullone,                   2-Cyanoethyl]",63.2,32.7,112 (inactive),113 (inactive)
CCCC(C(=O)OCCN(CC)CC)(c1ccccc1)c1ccccc1.Cl [SKF-525A hydrochloride],94,100,88.8 (inactive),102 (inactive)
O=C(Nc1ccc(Oc2ccnc3[nH]ccc23)c(F)c1)c1cccn(-c2ccc(F)cc2)c1=O,102,103,95.1 (inactive),111 (inactive)
CC(C=CC=C(C)C=CC1=C(C)CCCC1(C)C)=CC=CC=C(C)C=CC=C(C)C=CC1=C(C)CCCC1(C)C,101,106,101 (inactive),103 (inactive)
CCCCCC=CC=CC(O)CCCCCCCC(=O)O (stereo not drawn),104,100,100 (inactive),100 (inactive)
O=c1[nH]c2ccccc2n1CCCN1CCN(C(c2ccccc2)c2ccccc2)CC1 [Oxatomide],98.3 ± 2.3,105 ± 7.4,90.8 (inactive),101 (inactive)
CNCCCC12CCC(c3ccccc31)c1ccccc12.Cl [Maprotiline.HCl],100,90.4,94.5 (inactive),119 (inactive)
Cc1cc(NC(=O)CS(=O)(=O)c2cn(Cc3cc(Br)ccc3F)c3ccccc23)no1,82.5,99.6,90 (inactive),151 (active)
Cl.Fc1cccc(CN(C2=NCCN2)c2c(Cl)cccc2Cl)c1 [IMID-4F hydrochloride],99.4,99.7,102 (inactive),134 (inactive)
Cc1cc(C(C)Nc2ccccc2)c2nc(N3CCOCC3)cc(=O)n2c1 (stereo not drawn),80.7,109,92.5 (inactive),136 (inactive)
Br.Br.N=C(N)SCCc1cnc[nH]1 [Imetit dihydrobromide],103,103,94.8 (inactive),80.5 (inactive)
COc1cc2nc(N3CCN(C(=O)C4CCCO4)CC3)nc(N)c2cc1OC.Cl (stereo not drawn) [Terazosin hydrochloride],100,95.1,92.6 (inactive),102 (inactive)
CCOC(=O)CNC(=O)[C@@H]1CCCN1C(=O)Cc1ccccc1,102,109,97.4 (inactive),87.1 (inactive)
O=c1cc(N2CCNCC2)oc2c(-c3ccccc3)cccc12,101,98.3,92.8 (inactive),136 (inactive)
O.O=P(O)(O)C(O)(Cn1ccnc1)P(=O)(O)O,99.2,94,94.5 (inactive),102 (inactive)
OC(Cn1cncn1)(Cn1cncn1)c1ccc(F)cc1F [Fluconazole],102,100,93.8 (inactive),106 (inactive)
CN(C)CCOC(c1ccccc1)c1ccccc1.Cl [Diphenhydramine hydrochloride],100,105,88.7 (inactive),97 (inactive)
CCC(=O)OC1(C(=O)CCl)C(C)CC2C3CCC4=CC(=O)C=CC4(C)C3(F)C(O)CC21C (stereo not drawn) [Clobetasol Propionate],109,114,87.8 (inactive),100 (inactive)
